A selection: hits, their analogues and other compounds. The true share with any hit is near 2.3%.
GoLoco inh red: RGS12 GoLoco-Gai1 interaction inhibition; 230,000 tested, 0.44% active; AID 880; P63096; Gai1:RGS12 GoLoco peptide FP, rhodamine, 10 min; Potency, µM (doses to about 61.6 µM), without a hit: top-dose activity, negative = inhibition, usual class: inhibitors; active means well fitted inhibition curve with a large enough effect, not every such curve was filed as active; inactive means no such curve, though single readings can be large or run the other way; further: potency means the concentration at half of the fitted maximal effect; on the % scale 0 is the no-effect control and ±100 the full control effect; nearly all actives have a fitted effect of over 30% in size
Target sequence (P63096 whole entry, looked up): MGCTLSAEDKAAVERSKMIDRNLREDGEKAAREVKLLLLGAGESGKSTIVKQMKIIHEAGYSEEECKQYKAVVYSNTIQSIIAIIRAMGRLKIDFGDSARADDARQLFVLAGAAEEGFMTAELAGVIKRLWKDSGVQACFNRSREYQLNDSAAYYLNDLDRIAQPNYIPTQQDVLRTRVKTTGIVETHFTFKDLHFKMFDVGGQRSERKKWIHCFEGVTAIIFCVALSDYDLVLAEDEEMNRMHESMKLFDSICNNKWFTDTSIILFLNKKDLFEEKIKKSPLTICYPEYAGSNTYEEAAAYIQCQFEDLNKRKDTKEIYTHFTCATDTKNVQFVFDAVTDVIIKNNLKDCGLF
VDR inh: vitamin D3 receptor (human) inhibition; VDR-SRC2-3 peptide fluorescence polarization, 2 h; Potency, µM, inactives show max response, negative = inhibition, usual class: inhibitors; 400,000 tested, 0.93% active; further: potency means the concentration at half of the fitted maximal effect; on the % scale 0 is the no-effect control and ±100 the full control effect
Target sequence (P11473 whole entry, looked up): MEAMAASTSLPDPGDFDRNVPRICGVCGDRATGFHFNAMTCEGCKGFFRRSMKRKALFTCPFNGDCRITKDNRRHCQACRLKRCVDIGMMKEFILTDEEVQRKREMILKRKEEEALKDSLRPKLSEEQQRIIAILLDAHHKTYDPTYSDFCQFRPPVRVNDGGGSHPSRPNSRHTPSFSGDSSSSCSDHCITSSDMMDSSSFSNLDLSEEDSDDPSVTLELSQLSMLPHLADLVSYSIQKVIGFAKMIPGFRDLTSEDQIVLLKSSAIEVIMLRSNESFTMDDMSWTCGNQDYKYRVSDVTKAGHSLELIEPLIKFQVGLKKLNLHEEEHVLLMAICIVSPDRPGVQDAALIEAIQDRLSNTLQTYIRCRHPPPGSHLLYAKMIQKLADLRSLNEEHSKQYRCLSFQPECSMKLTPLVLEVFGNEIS
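Compounds are added to VDR with labelled SRC2-3 coactivator peptide and held 2 h at room temperature. Inhibition of the VDR–peptide interaction is then read as a change in fluorescence polarization.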
Coupling enz: coupling enzyme interference in Giardia aldolase counter-screen; activity change, negative = inhibition, % at 58.2 µM, hits read low; coupling enzyme system counterscreen, AmpLite Red fluorescence; 290,000 tested, 0.67% active; in the data active means activity change below about -30%; further: on the % scale 0 is the no-effect control and ±100 the full control effect
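Coupling enzymes only (glyceraldehyde-3-phosphate) + compound, at 57.5 uM final, 10 min RT; add substrate/coupling/AmpLite Red mix, 20 min RT; fluorescence ex 525/em 598 nm. Actives flag coupling-system interference.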
HTT aggregate: reduces HttQ103-GFP aggregates in PC12 cells | PC12 HttQ103-GFP aggregates, Acumen cytometry, 40 h | Potency, µM (doses to about 46.1 µM), without a hit: at the highest dose activity change, negative = inhibition, most hits filed as inhibitors | 220,000 tested, 1.1% active; further: potency means the concentration at half of the fitted maximal effect; on the % scale 0 is the no-effect control and ±100 the full control effect; nearly all actives have a fitted effect of over 60% in size
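Huntingtin Q103 exon 1–GFP aggregates in induced PC12 cells (100 nM tebufenozide) were quantified by cytometry from lysates, with compounds dosed in titration.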
HTT cytoprotect: Huntington cell model cytoprotection by ATP luminescence. PC12 HTT-Q103 induced, cytoprotection, ATP luminescence, 40 h. Potency, µM (series often up to 56.4 µM), inactives show cytoprotection (ATP increase), actives largely listed as activators. 230,000 tested, 0.14% active. AID 1471; further: potency means the concentration at half of the fitted maximal effect; % of control where 0% means no effect; nearly all actives have a fitted effect of over 45% in size
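Quantitative HTS on tebufenozide-induced (100 nM) PC12 cells expressing HTTQ103 exon 1–GFP; compounds tested as a concentration series; survival measured via cellular ATP.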
JMJD2E inh: inhibitors of human JMJD2E histone demethylase; Potency, µM (top dose mostly 57.1 µM), inactives show top-dose activity change, negative = inhibition, hits mostly inhibitors; JMJD2E catalytic domain, FDH-coupled NADH fluorescence (FDH is formaldehyde dehydrogenase); 230,000 tested, 1.6% active; B2RXH2; AID 2147; active means well fitted inhibition curve with a large enough effect, not every such curve was filed as active; inconclusive means small, poorly fitted or top-dose-only effect, or another doubt; inactive means no such curve, though single readings can be large or run the other way;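 further: potency means the concentration at half of the fitted maximal effect; 0% = wells with enzyme and -100% = buffer wells without enzyme; nearly all actives have a fitted effect of over 50% in size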
Active calls of the source: *; ? = inconclusive; · = no result shown; [ ] = dose if it differs, or a comment. Unless noted, the call rests on the fitted dose curve; in most records, active means well fitted curve in the direction sought with a large enough effect; inconclusive means small, poorly fitted or top-dose-only effect, or another doubt; inactive means no such curve, though single readings can be large; an effect the other way counts as inactive or inconclusive.

SMILES | GoLoco inh red | VDR inh | Coupling enz | HTT aggregate | HTT cytoprotect | JMJD2E inh
C[C@H]1CCC[C@]2(C)C[C@H]3OC(=O)C(CN4CCCCCC4)[C@H]3C=C12 (some centres undefined) | · | -6% | 1 | · | · | ·
O=C(c1ccncc1)N1CCC[C@@]2(CCN(c3cccc(-c4ccccc4)c3)C2)C1 | 6% | 40µM* | -1 | · | 2% | ·
CCCCN1CCc2c([nH]c3c(C)cccc23)C1=O | 1% | 14µM* | -9 | -4% | -1% | ?
NC(=O)c1ncn([C@@H]2O[C@@H](CO)[C@@H](O)[C@H]2O)n1 | · | · | · | · | -12%[1.9 µM] | ·
CC(C)Oc1ccc(C(=O)CCN2CCOCC2)cc1 | · | 45µM* | · | · | · | ·
Cc1cc(C)c(NC(=O)CSc2nc3ccc(NC(=O)CSc4nnnn4-c4ccccc4)cc3s2)c(C)c1 | 2% | 1% | -2 | 10µM* | · | -12%
CCOc1ccc2[nH]c(=O)c(C(c3nnnn3CC3CCCO3)N3CCc4ccccc4C3)cc2c1 (centres undefined) | 9% | 23% | -30* | 4% | -20% | ?
COc1ccc(C(=O)/C=C2/C(=O)Nc3ccccc32)cc1 | · | ? | 0 | · | · | ·
C=CCN1C(=O)N/C(=C/c2ccc(C)o2)C1=O | -24% | -27% | -39* | ? | -15%[10 µM] | 18µM*
CCCCN=C1NN=C(c2cccc([N+](=O)[O-])c2)CS1 | -6% | ? | -2 | -12% | -8%[10 µM] | -9%
COc1ccc(-n2cc(C(=O)c3cc(Cl)ccc3O)cc(C#N)c2=O)cc1 | 8% | 3% | -2 | 17% | -13% | 13%
Cc1cc[n+](-c2nc3ccccc3nc2C(=C=[N-])C#N)cc1 | · | 0% | -41* | 7% | -9% | 3%
CCCC[C@@H](C)/C=C(C)/C=C(\C)C(=O)NC1=C[C@@](O)(/C=C/C=C/C=C/C(=O)NC2=C(O)CCC2=O)[C@@H]2O[C@@H]2C1=O | · | 2.2µM* | 1 | · | · | ·
O=C(NCCc1ccccc1)c1nn(-c2ccc(F)cc2)nc1CO | · | 9% | · | · | · | ·
O=C(O)COc1ccc2ccccc2c1 | · | 4% | 2 | · | · | ·
CC(=O)Nc1ccc(NC(=O)c2nc(S(=O)(=O)Cc3ccccc3)ncc2Cl)cc1 | · | -22% | · | · | · | ·
O=C(Cc1ccccc1)N/N=C/c1cc(Br)cc(Cl)c1O | 19% | 12% | -2 | ? | · | 6.3µM*
Oc1ccc(C2Oc3cc(O)cc(O)c3CC2O)cc1 (centres undefined) | 14% | -14% | -1 | · | 30% | -9%
O=C1NC(=O)/C(=C/c2ccc(N3CCOCC3)o2)N1 | -3% | 79µM* | -30 | 18%[9.22 µM] | -8%[10 µM] | -17%
COc1ccc(CC(=O)Nc2sc3c(c2C(=O)Nc2ccccc2)CCCCC3)cc1 | · | 10% | · | · | · | ·
Cc1ccn(CC(=O)N/N=C/c2cc([N+](=O)[O-])ccc2O)n1 | 4% | 2% | 5 | 6.3µM* | · | 13µM*
COc1ccccc1OCCNC(=O)C1CC(=O)N(Cc2ccc(C)cc2)C1 (centres undefined) | · | -6% | · | · | · | ·
Cc1ccc(OCC(=O)Nc2ccc3nc(SCC(=O)N4CCOCC4)sc3c2)cc1 | · | 15% | · | · | · | ·
CC1CCN(C(=O)c2cc(S(=O)(=O)N3CCOCC3)ccc2N2CCCC2)CC1 | · | -8% | · | · | · | ·
Cc1ccc(S(=O)(=O)NCC(c2ccccc2)N2CCN(c3ccc(F)cc3)CC2)cc1 (centres undefined) | · | 9% | -1 | · | · | ·
SMILES | GoLoco inh red | VDR inh | Coupling enz | HTT aggregate | HTT cytoprotect | JMJD2E inh
COc1cc(/C=C2/C(=O)NN(c3ccc(Cl)cc3)C2=O)cc(Br)c1O | · | 71µM* | 6 | · | · | ·
CCN(CC)c1ccc(NC(=O)c2ccccc2F)cc1S(=O)(=O)Nc1ccccc1OC | -2% | ? | 3 | -21% | -17%[10 µM] | 8%
COc1ccc(C(=S)NC2CCCCC2)cc1 | · | 89µM* | 0 | ? | -89% | -19%
N#Cc1cccc(NC(=O)Cn2c3[n+](c4ccc(C(F)(F)F)cc42)CCCCC3)c1 | 14µM* | 18% | 1 | -8% | 0%[10 µM] | -25%
CNS(=O)(=O)c1ccccc1C(=N)c1ccccc1 | 0%[14.2 µM] | · | · | · | 4%[10 µM] | ·
CCCN1CCCC(c2cccc(S(C)(=O)=O)c2)C1 (centres undefined) | · | 11% | -7 | · | · | ·
COc1ccc(CC(=O)N2CCc3cc(OC)c(OC)cc3C2C)c(OC)c1 (centres undefined) | · | 4% | 0 | · | · | ·
COc1ccc(-c2nc(NC(=O)CSc3nnc(C)s3)ns2)cc1 | 10% | 10% | 2 | 11µM* | 2%[1.9 µM] | ?
N=c1oc2c3c4c(cc2cc1C(=O)Nc1ccccc1)CCCN4CCC3 | 4µM* | -12% | -9 | ? | -20% | -23%
CCCc1ccc(OC(C)C(=O)Nc2sc3c(c2C(=O)OC)CCCCC3)cc1 (centres undefined) | · | 89µM* | · | · | · | ·
CCc1ccc(OCC(=O)Nc2cc3oc4ccccc4c3cc2OC)c(Br)c1 | · | -8% | · | · | · | ·
COC(=O)c1ccc2c(c1)SC1=C(CCCC1=O)N2 | -44% | -2% | -5 | ? | -11% | -9%
CC1(C)Cc2c(c(N3CCOCC3)nc3sc(C(N)=O)c(N)c23)CO1 | -2% | -3% | -30* | -33%[9.22 µM] | -17%[10 µM] | ?
COC(=O)c1ccccc1Sc1c(/C=N/OC(=O)c2ccccc2)c(C(F)(F)F)nn1C | -6% | -4% | -1 | ? | 13% | -5%
Cc1ccc(C)c(NC(=S)NCCSc2ccc(Cl)cc2)c1 | 13% | -5% | -2 | -14% | 0%[0.074 µM] | 6%
CC(=C\c1ccccc1)/C=C1/SC(=S)N(C(C(=O)O)C(C)C)C1=O (centres undefined) | 0% | ? | 1 | 23% | -8% | -15%
CC(=O)N1CCCC1c1nc2ccccc2n1Cc1cccc(Cl)c1 (centres undefined) | · | 11% | · | · | · | ·
O=C(/C=C/c1ccc(O)c(O)c1)OCCc1ccccc1 | -6% | -7% | -1 | · | · | 20µM*
NCCCN(Cc1ccc(Cl)cc1)c1ccc(Br)cn1 | · | -20% | · | · | · | ·
CCCCCCCCCCCCCCCC[N+](C)(C)CCl | · | -6% | · | · | · | ·
O=C(/C=C/c1ccccc1Cl)Nc1ccccc1 | 8% | 11% | -3 | -23%[9.22 µM] | 16%[10 µM] | -2%
COc1ccc(CC(=O)Nc2cccc(-c3nnc(-c4cccc(C)c4)o3)c2)cc1OC | -2% | 1% | 0 | 11µM* | -28%[10 µM] | -19%
O=c1[nH]c(Nc2ccccc2Cl)cc2ccccc12 | · | 0% | · | · | · | ·

Bioassay records from PubChem BioAssay.
